Test results reported in PubChem BioAssay (EPA / NIEHS).
Results filed as inconclusive are left out. Active and inactive are the calls of the source. Rule for the calls: active = hit-call score of the fitted dose curve at least 0.9, where 1 is the maximum; inconclusive = response in the unintended direction; inactive = score below 0.9.

How the values were obtained:
[1] = ACEA_AR_agonist_AUC_viability: ACEA Biosciences xCELLigence Real-Time Cell Analysis on Androgen Receptor Agonism for Viability (AID 2283775);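 for AC50: viability read 80 hours after compound addition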
How it was run: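 Read-out is area under the impedance curve at 80 h post-dose in 22Rv1 cells, with DMSO as baseline and signal loss taken as reduced viability. Compounds ran in duplicate from 100 uM final.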

[2] = ACEA_AR_antagonist_AUC_viability: ACEA Biosciences xCELLigence Real-Time Cell Analysis on Androgen Receptor Antagonism for Viability (AID 2283776);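 note: 22Rv1 human prostate cancer cells growing on impedance electrode plates; area under impedance growth curve at 80 h after dosing as viability; hits lower the growth signal relative to DMSO meaning cytotoxicity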
How it was run: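 Viability endpoint from label-free cell-index monitoring: 22Rv1 cultures treated with an eight-point 1:4 dilution series starting at 100 uM final, AUC at 80 h fitted against DMSO.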

[3] = ACEA_ER_AUC_viability: ACEA Biosciences xCELLigence Real-Time Cell Analysis on Estrogen Receptor Agonism for Viability (AID 2283782);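 note: continuous compound exposure with impedance area under curve over 80 h; hit means loss of impedance signal meaning reduced cell growth or viability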
How it was run: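 T47D cells preconditioned in phenol red-free RPMI with charcoal-stripped FBS, then dosed with 8-point 1:4 series from 100 uM (up to 0.5% DMSO). Impedance monitored up to ~80 h; area-under-curve loss versus DMSO taken as viability.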

[4] = STM_H9_NormalizedViability: Cytotoxicity Assessment at 120 hours in the Stemina devTOX quickPredict H9 human embryonic stem cell (hESC)-based Assay (AID 2283784)
How it was run: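 Undifferentiated H9 hESCs kept pluripotent were exposed to compound, with media and chemical replaced every 24h. CellTiter-Fluor protease-substrate fluorescence was background-corrected and normalized per plate to the 0.1% DMSO vehicle; signal loss indicates reduced viability.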

AR (gene 367) [5] = target: AR (gene 367) (UniProt P10275); test: ACEA_AR_agonist_80hr: ACEA Biosciences xCELLigence Real-Time Cell Analysis on Androgen Receptor Agonism for Proliferation (AID 2283783);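 note: hits increase impedance growth signal above DMSO baseline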
How it was run: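 Proliferation of 22Rv1 prostate cancer cells tracked by electrical impedance, endpoint taken at 80 hours after dosing. Eight-point 1:4 dilutions from 100 uM maximum final, duplicate; testosterone and MG132 as positive controls, assay media as negative.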

AR (gene 367) [6] = target: AR (gene 367) (UniProt P10275); test: ACEA_AR_antagonist_80hr: ACEA Biosciences xCELLigence Real-Time Cell Analysis on Androgen Receptor Antagonism for Proliferation (AID 2283787);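 note: 22Rv1 human prostate cancer cells with growth followed by electrical impedance; hits lower the impedance growth signal relative to DMSO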
How it was run: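 22Rv1 cells in assay medium, growth tracked by electrical impedance; compounds eight-point 1:4 dilutions from 100 uM final, duplicate plates. Endpoint at 80 h; loss of signal versus DMSO.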

Sequence of AR (gene 367) (P10275 whole entry, looked up): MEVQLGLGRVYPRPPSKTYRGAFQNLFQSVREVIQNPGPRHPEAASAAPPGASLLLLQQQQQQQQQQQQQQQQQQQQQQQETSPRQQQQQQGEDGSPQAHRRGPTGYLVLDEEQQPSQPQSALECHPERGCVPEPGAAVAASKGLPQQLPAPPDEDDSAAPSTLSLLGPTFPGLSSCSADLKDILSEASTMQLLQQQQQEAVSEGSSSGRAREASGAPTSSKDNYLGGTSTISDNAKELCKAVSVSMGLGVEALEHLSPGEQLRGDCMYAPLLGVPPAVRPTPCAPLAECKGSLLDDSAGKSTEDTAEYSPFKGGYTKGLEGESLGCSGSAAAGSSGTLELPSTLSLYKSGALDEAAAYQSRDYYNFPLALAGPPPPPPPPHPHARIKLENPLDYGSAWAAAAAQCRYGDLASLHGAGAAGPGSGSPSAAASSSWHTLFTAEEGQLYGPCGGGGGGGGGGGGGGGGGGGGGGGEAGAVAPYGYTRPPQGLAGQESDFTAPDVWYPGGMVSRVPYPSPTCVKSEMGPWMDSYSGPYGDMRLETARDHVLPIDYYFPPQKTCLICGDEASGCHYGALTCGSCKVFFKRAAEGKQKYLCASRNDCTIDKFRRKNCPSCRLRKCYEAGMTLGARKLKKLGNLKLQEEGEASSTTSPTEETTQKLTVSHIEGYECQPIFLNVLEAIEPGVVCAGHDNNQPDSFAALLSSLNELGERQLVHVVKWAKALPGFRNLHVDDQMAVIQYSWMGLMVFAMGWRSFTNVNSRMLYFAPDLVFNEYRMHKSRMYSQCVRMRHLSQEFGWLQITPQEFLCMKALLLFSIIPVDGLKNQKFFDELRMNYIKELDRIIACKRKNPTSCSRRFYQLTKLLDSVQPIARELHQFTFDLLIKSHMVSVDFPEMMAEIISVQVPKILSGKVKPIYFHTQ

Structure (SMILES): CCCCCCC(C=O)=Cc1ccccc1
- AC50 [1]: 76.7 µM (active)
- AC50 [2]: 78.5 µM (active)
- AC50 [3]: 74.7 µM (active)

Structure (SMILES): CC(=O)CC(c1ccccc1)c1c(O)c2ccccc2oc1=O (stereo not given)
- outcome [1]: inactive
- outcome [2]: inactive
- outcome [3]: inactive
- outcome [4]: inactive

Structure (SMILES): CCC(C)N(C)C(=O)c1cc2ccccc2c(-c2ccccc2Cl)n1 (stereo not given)
- AC50 [1]: 45.7 µM (active)
- AC50 [2]: 40.9 µM (active)
- outcome [3]: inactive
- outcome (AR (gene 367) [5]): inactive
- outcome [4]: inactive
- AC50 (AR (gene 367) [6]): 46.4 µM (active)

Structure (SMILES): NC1CCCCC1
- outcome [1]: inactive
- outcome [2]: inactive
- outcome [3]: inactive

Structure (SMILES): COc1ccc(OC(F)(F)F)cc1CN[C@H]1CCCN[C@H]1c1ccccc1
- AC50 [1]: 65.5 µM (active)
- AC50 [2]: 67 µM (active)
- AC50 [3]: 14.9 µM (active)

Structure (SMILES): O=C1OC(c2ccc(O)cc2)(c2ccc(O)cc2)c2ccccc21
- AC50 [1]: 21.1 µM (active)
- AC50 [2]: 19.8 µM (active)
- AC50 [3]: 92 µM (active)
- outcome (AR (gene 367) [5]): inactive
- outcome [4]: inactive
- AC50 (AR (gene 367) [6]): 20.6 µM (active)

Structure (SMILES): CCCCCCCCCCCCCCCCO
- outcome [1]: inactive
- outcome [2]: inactive
- outcome [3]: inactive
- outcome [4]: inactive

Structure (SMILES): Nc1nc(Cl)nc2c1ncn2[C@H]1C[C@H](O)[C@@H](CO)O1
- AC50 [1]: 1.98 µM (active)
- AC50 [2]: 1.45 µM (active)
- AC50 [3]: 0.0619 µM (active)
- AC50 [4]: 0.902 µM (active)

Structure (SMILES): Cc1ccc(C(C)(C)C)c(O)c1
- outcome [1]: inactive
- outcome [2]: inactive
- AC50 [3]: 75.6 µM (active)

Structure (SMILES): Cc1c(C)c2c(c(C)c1O)CCC(C)(COc1ccc(CC3SC(=O)NC3=O)cc1)O2 (stereo not given)
- AC50 [1]: 50 µM (active)
- AC50 [2]: 50 µM (active)
- AC50 [3]: 82.9 µM (active)
- AC50 (AR (gene 367) [6]): 55.8 µM (active)

Structure (SMILES): CC(=O)OC1CC(C)OC(C)O1 (stereo not given)
- outcome [3]: inactive

Structure (SMILES): O=NO
- outcome [2]: inactive
- outcome [3]: inactive

Structure (SMILES): Cc1occc(=O)c1O
- outcome [2]: inactive

Structure (SMILES): C#CC(O)C(CC)CCCC (stereo not given)
- outcome [1]: inactive
- outcome [2]: inactive
- outcome (AR (gene 367) [5]): inactive

Structure (SMILES): O=[Si]=O
- outcome [2]: inactive

Structure (SMILES): CSc1ccc(Oc2ccc(S(N)(=O)=O)cc2CN(C)C)cc1C
- AC50 [1]: 65.2 µM (active)
- AC50 [2]: 50 µM (active)
- AC50 [3]: 50 µM (active)
- AC50 (AR (gene 367) [6]): 62.4 µM (active)

Structure (SMILES): Cc1cc(Cc2ccc(N)c(C)c2)ccc1N
- outcome [1]: inactive
- outcome [2]: inactive
- outcome [4]: inactive

Structure (SMILES): CC(C)OC(=O)C(C)(C)Oc1ccc(C(=O)c2ccc(Cl)cc2)cc1
- AC50 [1]: 35.4 µM (active)
- AC50 [2]: 41.2 µM (active)
- outcome (AR (gene 367) [5]): inactive
- AC50 (AR (gene 367) [6]): 53.4 µM (active)

Structure (SMILES): COC(=O)CCCC(=O)OC
- outcome [2]: inactive

Structure (SMILES): CC(=O)OCC(COC(C)=O)OC(C)=O
- outcome [2]: inactive
- outcome [3]: inactive

Structure (SMILES): C=CCc1ccc(OC)c(OC)c1
- outcome [3]: inactive

Structure (SMILES): S=c1[nH]c2ccccc2s1
- outcome [2]: inactive
- AC50 [3]: 91.9 µM (active)

Structure (SMILES): O=Cc1ccccc1C=O
- AC50 [1]: 79.2 µM (active)
- AC50 [2]: 78.7 µM (active)
- outcome [3]: inactive
- AC50 (AR (gene 367) [6]): 83 µM (active)

Structure (SMILES): Cc1ccc(-c2cc(C(F)(F)F)nn2-c2ccc(S(N)(=O)=O)cc2)cc1
- AC50 [1]: 17.7 µM (active)
- AC50 [2]: 15.9 µM (active)
- AC50 [3]: 90.7 µM (active)
- AC50 (AR (gene 367) [6]): 12.7 µM (active)

Structure (SMILES): C/C=C/C=C/C(=O)O
- outcome [2]: inactive
- outcome [3]: inactive

Structure (SMILES): CCc1nc(N)nc(N)c1-c1ccc(Cl)cc1
- AC50 [1]: 50 µM (active)
- AC50 [2]: 50 µM (active)
- AC50 [4]: 33.9 µM (active)

Structure (SMILES): CC(COCC(C)OC(=O)c1ccccc1)OC(=O)c1ccccc1 (stereo not given)
- outcome [2]: inactive
- outcome [4]: inactive

Structure (SMILES): O=C1c2c(O)cccc2Cc2cccc(O)c21
- outcome [2]: inactive
- outcome [3]: inactive

Structure (SMILES): CC(=O)[C@@]1(O)CC[C@H]2[C@@H]3CCC4=CC(=O)CC[C@]4(C)[C@H]3CC[C@@]21C
- outcome [2]: inactive
- outcome [4]: inactive

Structure (SMILES): O=C1CCCCC1
- outcome [1]: inactive
- outcome [2]: inactive
- outcome [3]: inactive
- outcome (AR (gene 367) [6]): inactive

Structure (SMILES): O=C(Oc1ccccc1)c1cccc(C(=O)Oc2ccccc2)c1
- outcome [2]: inactive
- outcome (AR (gene 367) [5]): inactive
- outcome [4]: inactive
- outcome (AR (gene 367) [6]): inactive

Structure (SMILES): CCCCC(CC)CO (stereo not given)
- outcome [2]: inactive

Structure (SMILES): NCCOCCOCCN
- outcome [1]: inactive
- outcome [2]: inactive
- outcome (AR (gene 367) [6]): inactive

Structure (SMILES): Oc1ccc(O)cc1
- AC50 [2]: 50 µM (active)
- AC50 [3]: 11.3 µM (active)

Structure (SMILES): CC(C)c1cccc(C(C)C)c1
- outcome [2]: inactive
- outcome [3]: inactive

Structure (SMILES): CCCCCCCCCC[N+](C)(C)[O-]
- outcome [1]: inactive
- outcome [2]: inactive
- outcome [4]: inactive
- outcome (AR (gene 367) [6]): inactive

Structure (SMILES): O=C(NS(=O)(=O)/C=C/c1cccs1)c1ccc(F)cc1Br
- AC50 [1]: 3.38 µM (active)
- AC50 [2]: 3.42 µM (active)
- AC50 (AR (gene 367) [6]): 3.96 µM (active)

Structure (SMILES): CN(C)CCCN1c2ccccc2Sc2ccc(Cl)cc21
- AC50 [1]: 22.2 µM (active)
- AC50 [3]: 13.1 µM (active)
- AC50 [4]: 3.22 µM (active)
